“And” between values parts separate entries of the source, which are not always exact repeats. Identical values can stand only once. Out of some 5,500 compounds screened, about 2,000 (36%) were called active. Inconclusive results (about 18%) are left out. Cut-off read from the data, not from the text of the source: active = normalized growth mostly below about 0.91 (no sharp cut-off); inconclusive = no clear call, values can overlap the other calls; inactive = mostly above about 0.92. This is one part of the list.
Assay: chemical genetic growth profiling, strain panel (AID 1159580);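 note: tested at 20 µM; growth read once vehicle control cultures reached saturation at 30 °C; 1 = growth at the plate median or of vehicle wells; lower values mean less growth of the strain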
Conditions: S. cerevisiae deletion strains, growth OD

Measured: normalized growth

CCCCC(=O)O[C@H]1CCC2C3CCc4cc(O)ccc4C3CC[C@@]21C (some centres not stated)
inactive: locus YAL021C, strain ccr4, stronger effect = lower value 1.02 | locus YAL026C, strain drs2, stronger effect = lower value 1.02 | locus YAL030W, strain snc1, stronger effect = lower value 1.03 | locus YBL061C, strain skt5, stronger effect = lower value 1.01 | locus YBR009C, strain hhf1, stronger effect = lower value 0.988 | locus YBR021W, strain FUR4, stronger effect = lower value 0.99 | locus YBR023C, strain chs3, stronger effect = lower value 1.01 | locus YBR171W, strain sec66, stronger effect = lower value 1.03 | locus YBR229C, strain ROT2, stronger effect = lower value 0.943 | locus YBR231C, strain swc5, stronger effect = lower value 1.04 | locus YBR279W, strain paf1, stronger effect = lower value 1.01 | locus YCL011C, strain gbp2, stronger effect = lower value 1.01 | locus YCL016C, strain dcc1, stronger effect = lower value 0.979 | locus YCL029C, strain bik1, stronger effect = lower value 0.98 | locus YCL061C, strain MRC1, stronger effect = lower value 1.02 | locus YCL069W, strain vba3, stronger effect = lower value 1.01 | locus YCR088W, strain abp1, stronger effect = lower value 1.01 | locus YDL005C, strain med2, stronger effect = lower value 1.01 | locus YDL035C, strain GPR1, stronger effect = lower value 0.948 | locus YDL040C, strain nat1, stronger effect = lower value 1.02 | locus YDL074C, strain BRE1, stronger effect = lower value 0.926 | locus YDL101C, strain DUN1, stronger effect = lower value 0.98 | locus YDL134C, strain PPH21, stronger effect = lower value 0.954 | locus YDL185W, strain tfp1, stronger effect = lower value 0.988 | locus YDL192W, strain arf1, stronger effect = lower value 1 | locus YDR001C, strain nth1, stronger effect = lower value 1.01 | locus YDR069C, strain doa4, stronger effect = lower value 1.01 | locus YDR101C, strain arx1, stronger effect = lower value 0.953 | locus YDR137W, strain rgp1, stronger effect = lower value 0.973 | locus YDR150W, strain NUM1, stronger effect = lower value 0.988 | locus YDR159W, strain sac3, stronger effect = lower value 0.953 | locus YDR162C, strain NBP2, stronger effect = lower value 0.919 | locus YDR195W, strain ref2 1.03 | locus YDR297W, strain sur2, stronger effect = lower value 1.03 | locus YDR318W, strain mcm21, stronger effect = lower value 0.996 | locus YDR334W, strain swr1, stronger effect = lower value 1.02 | locus YDR335W, strain msn5, stronger effect = lower value 1.02 | locus YDR388W, stronger effect = lower value 0.992 | locus YDR392W, strain spt3, stronger effect = lower value 0.804 | locus YDR502C, strain sam2, stronger effect = lower value 0.995 | locus YEL003W, strain gim4, stronger effect = lower value 1.02 | locus YEL037C, strain rad23, stronger effect = lower value 1.02 | locus YEL061C, strain CIN8 (second series), stronger effect = lower value 1.02 | locus YEL061C, strain CIN8, stronger effect = lower value 0.985 | locus YER015W, strain faa2, stronger effect = lower value 1 | locus YER016W, strain bim1, stronger effect = lower value 1 | locus YER110C, stronger effect = lower value 1.01 | locus YER111C, strain swi4, stronger effect = lower value 1.01 | locus YER155C, strain BEM2 (second series), stronger effect = lower value 1.03 | locus YER155C, strain BEM2, stronger effect = lower value 0.979 | locus YER167W, strain BCK2, stronger effect = lower value 0.979 | locus YFR010W, strain ubp6, stronger effect = lower value 1.04 | locus YGL078C, strain dbp3, stronger effect = lower value 1.01 | locus YGL086W, strain mad1, stronger effect = lower value 0.968 | locus YGL167C, strain pmr1, stronger effect = lower value 1.04 | locus YGL173C, strain kem1, stronger effect = lower value 1.01 | locus YGL227W, strain vid30, stronger effect = lower value 1.01 | locus YGL240W, strain doc1, stronger effect = lower value 1.04 | locus YGL248W, strain PDE1, stronger effect = lower value 0.976 | locus YGL253W, strain hxk2, stronger effect = lower value 0.997 | locus YGR078C, strain PAC10, stronger effect = lower value 0.973 | locus YGR135W, strain pre9, stronger effect = lower value 1.07 | locus YGR252W, strain gcn5, stronger effect = lower value 1.1 | locus YHR013C, strain ard1, stronger effect = lower value 1.03 | locus YHR027C, strain rpn1, stronger effect = lower value 1.02 | locus YHR030C, strain SLT2, stronger effect = lower value 0.98 and 0.996 | locus YHR079C, strain IRE1 (second series), stronger effect = lower value 0.997 | locus YHR079C, strain IRE1, stronger effect = lower value 0.989 | locus YHR094C, strain hxt1, stronger effect = lower value 0.991 | locus YHR129C, strain ARP1, stronger effect = lower value 0.989 | locus YHR142W, strain chs7, stronger effect = lower value 1.01 | locus YHR200W, strain rpn10, stronger effect = lower value 0.998 | locus YIL066C, strain RNR3, stronger effect = lower value 0.961 | locus YIL073C, strain SPO22, stronger effect = lower value 1 | locus YIL125W, strain kgd1, stronger effect = lower value 0.998 | locus YIR030C, strain dcg1, stronger effect = lower value 1.01 | locus YJL092W, strain hpr5, stronger effect = lower value 1.01 | locus YJL095W, strain BCK1 (second series), stronger effect = lower value 1.02 | locus YJL095W, strain BCK1, stronger effect = lower value 0.926 and 0.996 | locus YJL115W, strain asf1, stronger effect = lower value 1.02 | locus YJL129C, strain trk1, stronger effect = lower value 0.996 | locus YJL134W, strain LCB3, stronger effect = lower value 0.982 | locus YJL154C, strain vps35, stronger effect = lower value 1.01 | locus YJL164C, strain tpk1, stronger effect = lower value 0.987 | locus YJL166W, strain qcr8, stronger effect = lower value 1.02 | locus YJL168C, strain set2, stronger effect = lower value 1 | locus YJL187C, strain SWE1 (second series), stronger effect = lower value 0.982 | locus YJL187C, strain SWE1, stronger effect = lower value 1.02 | locus YJR043C, strain POL32, stronger effect = lower value 0.955 | locus YJR066W, strain TOR1, stronger effect = lower value 0.916 | locus YKL009W, strain mrt4, stronger effect = lower value 0.95 | locus YKL068W, stronger effect = lower value 0.989 | locus YKL085W, strain MDH1 (second series), stronger effect = lower value 1.01 | locus YKL085W, strain MDH1, stronger effect = lower value 1.01 | locus YKL160W, strain elf1, stronger effect = lower value 1.01 | locus YKL190W, strain CNB1, stronger effect = lower value 0.992 | locus YKR001C, strain vps1, stronger effect = lower value 0.959 | locus YKR026C, strain gcn3, stronger effect = lower value 1.01 | locus YKR091W, strain srl3, stronger effect = lower value 1.01 | locus YLL001W, strain dnm1, stronger effect = lower value 1.02 | locus YLL026W, stronger effect = lower value 1.02 | locus YLL041C, strain sdh2, stronger effect = lower value 1.02 | locus YLR027C, strain aat2, stronger effect = lower value 1.03 | locus YLR039C, strain RIC1, stronger effect = lower value 0.848 | locus YLR058C, strain SHM2, stronger effect = lower value 0.96 | locus YLR102C, strain apc9, stronger effect = lower value 1.01 | locus YLR113W, strain HOG1, stronger effect = lower value 1.03 | locus YLR221C, strain rsa3, stronger effect = lower value 0.995 | locus YLR258W, strain gsy2, stronger effect = lower value 1 | locus YLR262C, strain YPT6 (second series), stronger effect = lower value 0.974 | locus YLR262C, strain YPT6, stronger effect = lower value 0.749 | locus YLR268W, strain sec22, stronger effect = lower value 0.982 | locus YLR320W, strain mms22, stronger effect = lower value 0.981 | locus YLR330W, strain CHS5, stronger effect = lower value 0.984 | locus YLR342W, strain FKS1 (second series), stronger effect = lower value 0.98 | locus YLR342W, strain FKS1, stronger effect = lower value 0.998 | locus YLR357W, strain rsc2, stronger effect = lower value 0.999 | locus YLR370C, strain arc18, stronger effect = lower value 1.03 | locus YLR371W, strain rom2, stronger effect = lower value 0.985 | locus YLR384C, strain iki3, stronger effect = lower value 1.02 | locus YLR418C, strain cdc73, stronger effect = lower value 1.02 | locus YML016C, strain PPZ1, stronger effect = lower value 0.979 | locus YML032C, strain rad52, stronger effect = lower value 0.987 | locus YML120C, strain ndi1, stronger effect = lower value 1.02 | locus YML124C, strain tub3, stronger effect = lower value 1 | locus YMR058W, strain fet3, stronger effect = lower value 1.02 | locus YMR078C, strain ctf18, stronger effect = lower value 1 | locus YMR125W, strain sto1, stronger effect = lower value 0.999 | locus YMR129W, stronger effect = lower value 1.01 | locus YMR205C, strain PFK2, stronger effect = lower value 0.985 | locus YMR223W, strain ubp8, stronger effect = lower value 1.04 | locus YMR231W, strain pep5, stronger effect = lower value 1.05 | locus YMR307W, strain GAS1, stronger effect = lower value 0.881 | locus YNL067W, strain RPL9B, stronger effect = lower value 0.982 | locus YNL071W, strain lat1, stronger effect = lower value 0.965 | locus YNL128W, strain TEP1, stronger effect = lower value 0.982 | locus YNL183C, strain NPR1, stronger effect = lower value 0.983 | locus YNL209W, strain ssb2, stronger effect = lower value 1.02 | locus YNL233W, strain BNI4, stronger effect = lower value 0.986 | locus YNL248C, strain rpa49, stronger effect = lower value 1.01 | locus YNL250W, strain rad50, stronger effect = lower value 0.984 | locus YNL271C, strain bni1, stronger effect = lower value 1 | locus YNL298W, strain CLA4, stronger effect = lower value 1 | locus YNL307C, strain MCK1, stronger effect = lower value 1 | locus YNL322C, strain KRE1 (second series), stronger effect = lower value 1.01 | locus YNL322C, strain KRE1, stronger effect = lower value 0.998 | locus YNR049C, strain mso1, stronger effect = lower value 1 | locus YNR052C, strain pop2, stronger effect = lower value 1.01 | locus YOL012C, strain htz1 1.24 | locus YOL147C, strain pex11, stronger effect = lower value 1.01 | locus YOR001W, strain rrp6, stronger effect = lower value 1.03 | locus YOR061W, strain CKA2, stronger effect = lower value 0.962 | locus YOR069W, strain VPS5, stronger effect = lower value 0.984 | locus YOR070C, strain gyp1, stronger effect = lower value 1.02 | locus YOR080W, strain dia2, stronger effect = lower value 1.03 | locus YOR083W, strain WHI5, stronger effect = lower value 1 | locus YOR106W, strain vam3, stronger effect = lower value 1.04 | locus YOR136W, strain idh2, stronger effect = lower value 1 | locus YOR144C, strain elg1, stronger effect = lower value 0.999 | locus YOR184W, strain ser1, stronger effect = lower value 0.969 | locus YOR231W, strain MKK1, stronger effect = lower value 1.04 | locus YOR265W, strain rbl2, stronger effect = lower value 1.02 | locus YOR270C, strain vph1, stronger effect = lower value 0.965 | locus YOR290C, strain snf2, stronger effect = lower value 0.988 | locus YOR316C, strain cot1, stronger effect = lower value 0.994 | locus YPL051W, strain arl3, stronger effect = lower value 1.01 | locus YPL055C, strain LGE1, stronger effect = lower value 0.959 | locus YPL078C, strain atp4, stronger effect = lower value 1.03 | locus YPL106C, strain sse1, stronger effect = lower value 1 | locus YPL240C, strain hsp82, stronger effect = lower value 1.01 | locus YPL241C, strain CIN2, stronger effect = lower value 0.975 | locus YPL256C, strain CLN2, stronger effect = lower value 1 | locus YPR119W, strain clb2, stronger effect = lower value 0.998 | locus YPR141C, strain kar3, stronger effect = lower value 0.997 | locus YPR163C, strain tif3, stronger effect = lower value 1.01 | locus YPR167C, strain met16, stronger effect = lower value 1 | strain wtn01, stronger effect = lower value 1.03
